Test results: ChEMBL document CHEMBL3433997, “St. Jude Leishmania screening dataset” (2016)

target: Glucose transporter (Leishmania mexicana) (UniProt O61059); assay: ST_JUDE_LEISH: Cytotoxicity at 2uM final concentration against transgenic Leishmania Mexicana promastigotes LmGT2 that are glucose transport deficient and complemented with the L. Mexicana glucose transporter 2. Activity is measured by DNA content using SYBR green in vitro; type: functional

| Structure (SMILES) | inhibition [%] |
| --- | --- |
| CCCCNC(=O)[C@H](Cc1ccccc1)NC(=O)c1ccc(O)c(-c2ccc(Cl)c(Cl)c2)c1 | 3.71 |
| CN(C(=O)/C=C/c1cc(C(F)(F)F)ccc1F)C1CCN(CCCCCNC(=O)/C=C/c2ccc(Cl)c(Cl)c2)C1 (stereo not given) | 1.37 |
| C=CCc1cc(Br)ccc1OCCCON1C(N)=NC(N)=NC1(C)C | 17.7 |
| CS(=O)(=O)Nc1ccc2[nH]cc(C3CCN(CC(O)C4CCN(C(=O)/C=C/c5ccc(Cl)c(Cl)c5)CC4)CC3)c2c1 (stereo not given) | 3.3 |
| Cc1ccc(CNC(=O)[C@H](Cc2ccccc2)Nc2ccnc(NCC3CCCCC3)n2)cc1 | 3.01 |
| CC(C)(C)c1cc(C(=O)N2CCN(c3ncccc3C(F)(F)F)CC2)n(Cc2ccccc2)n1 | 4.37 |
| CCCc1cc2c3c(N)nc(N)nc3ccc2n1C(CC)CC | 42.6 |
| O=C(c1csc(-c2cccnc2)n1)N1CCc2cc3nccc(N4CCN5CCC[C@H]5C4)c3cc21 | 5.59 |
| O=c1cc(NC[C@H]2CCC[C@@H]2NC2CCCc3c2[nH]c2ccccc32)[nH]c2ccccc12 (stereo not given in full) | 5.67 |
| O=C(/C=C/c1ccc(Cl)c(Cl)c1)NCCCCCN1CCC(NC(=S)Nc2ccc(F)cc2F)CC1 | 14.5 |
| FC(F)(F)c1ccc2[nH]c(-c3ccc(-c4ccc(CNCCN5CCNCC5)cc4)s3)nc2c1 | 9.03 |
| COc1ccc(CN2CCCN(Cc3cccc(NC(=O)c4ccc(-c5ccccc5)cc4)c3)CC2)cc1 | -4.3 |
| C[C@@H](CC1CCCCC1)NCc1cccc(NS(=O)(=O)c2ccc(O)c(-c3ccno3)c2)c1 | 14.5 |
| CCC[C@@H]([C@@H](CC1CCC(C)CC1)C(=O)N[C@@H](CO)C(=O)Nc1nccs1)N(O)C=O (stereo not given in full) | 1.54 |
| CN1CCN(C(C(=O)NCc2cc(Cl)cc(Cl)c2)c2ccc(Nc3cccc(C(F)(F)F)c3)cc2)CC1 (stereo not given) | -2.02 |
| Cc1ccc(CON2C(N)=NC(N)=NC2(C)C)c(Cl)c1.Cc1ccc(CON2C(N)=NC(N)=NC2(C)C)cc1Cl | 1 |
| CC(C)(Cc1ccc(Cl)cc1)NCCCCCCNCCc1ccc(O)c(O)c1 | -1.18 |
| CC1(C)NC(N)=NC(=N)N1OCCCNC(=O)c1ccc(C(=O)NCCCON2C(=N)N=C(N)NC2(C)C)cc1 | 1.51 |
| CCOc1ccc2c(=NN=Cc3cc(OC)c(OC)c(OC)c3)cc(C)[nH]c2c1 | -0.3 |
| CC(C)(C)Nc1nc(Nc2cccc([N+](=O)[O-])c2)nc(-n2ccnc2)n1 | -1.47 |

| Structure (SMILES) | inhibition [%] |
| --- | --- |
| CC1CCCCN1CCCNc1ncc2c(-c3ccc(NC(=O)Nc4cc(C(F)(F)F)ccc4F)c(F)c3)nn(C)c2n1 (stereo not given) | 0.83 |
| COc1ccc(-n2ccnc2SCC(=O)Nc2cccc(C(F)(F)F)c2)c(OC)c1 | -0.9 |
| CN(C)CCCOc1ccc(CN2CC[C@H](NC(=O)c3ccc(Cl)c(Cl)c3)C2)cc1Br | 0.53 |
| Cc1occc1C(=O)Nc1nc(-c2ccccn2)nc2ccsc12 | 70 |
| CCNC1=NC2=C(CC(C(C)(C)C)CC2)C2(CCC(C(C)(C)C)CC2)S1 (stereo not given) | 1.15 |
| COc1ccc(NC(=O)Nc2cc(C)nc3ccccc23)cc1Cl | 7.39 |
| O=C(Nc1cccc(CN2CCN(Cc3ccc(O)cc3)CC2)c1)c1ccc(-c2ccccc2)cc1 | -3.36 |
| Cc1csc(-c2ncc(OC[C@@H](N)Cc3ccccc3)cc2-c2ccc3[nH]nc(C)c3c2)c1 | -0.58 |
| CC(Oc1cc(-n2cnc3ccc(NC(=O)CCN4CCCCC4)cc32)sc1C(N)=O)c1ccccc1Cl (stereo not given) | 6.83 |
| COc1ccc(-c2ccc(NC(=O)c3ccc(Cl)cc3)cc2)cc1CN(C)CCN(C)C | 2.75 |
| COc1ccc2c(=NN=C(C)c3ccccn3)cc(C)[nH]c2c1 | 4.08 |
| O=[N+]([O-])c1cccc(CNC2CCN(Cc3ccc4ccccc4c3)CC2)c1 | 10.9 |
| CCCN(CC1CC1)c1ncc(-c2ccccc2CNCc2ccccc2O)cn1 | 4.56 |
| CC1CCC(NC(=O)c2nn(-c3ccc(Cl)cc3)c(=O)c3ccccc23)CC1 (stereo not given) | -0.26 |
| O=C(NCCCCN1CCC(c2ccc3c(c2O)CCCC3)CC1)c1ccc(-c2ccc(Cl)cc2)cc1 | 2.37 |
| COc1ccc(-c2cc(C(=O)N[C@@H](CC3CCCCC3)C(=O)NCCN3CCCC3)ccc2O)cc1 | 1.32 |
| O=C(NCCCCCN1CCC(c2c[nH]c3ccccc23)CC1)Nc1ccc(Br)cc1 | -0.48 |
| O=[N+]([O-])c1cccc(/C=N/Nc2ccnc3ccc(C(F)(F)F)cc23)c1 | 0.3 |
| Cc1c(CNCCN2CCCCC2)c(C(=O)O)c(C)n1Cc1ccc(Cl)cc1 | 0.22 |
| COc1ccc(CCN(C)CCCN2CCC(NC(=O)c3cccc4c(=O)c5ccccc5sc34)CC2)cc1OC | 5.63 |
